The results in this text go back to PubChem BioAssay AID2315 (National Center for Advancing Translational Sciences (NCATS), 2010).

Each structure is given as a SMILES string. About 27,000 (9.3%) of roughly 290,000 compounds were called active. Cut-off read from the data, not from the text of the source: active = inhibition mostly above about 28% (no sharp cut-off); inactive = mostly below about 43%. Shown is part of a subset that was picked to be rich in actives.

A short description of the experiment: A qHTS for Small Molecule Inhibitors of Shiga Toxin. Note: 0% is about no effect. The note with it: Vero cells, Shiga toxin protein synthesis inhibition reporter; at 38.7 µM, active compounds read high.
The inhibition is the drop in the measured response relative to a control, in per cent. Regarding `CC1=C(C(=O)OC(C)(C)C)C(c2ccc(Br)cc2)NC(=O)N1CCCC(=O)O` (stereo not given), the inhibition is 9.92% (inactive).

As to `CC1(C)C(C=C(Cl)Cl)C1C(=O)NC(O)C(=O)c1ccccc1` (stereo not given), the inhibition is -9.33% (inactive).

For `O=C(C1CC(=O)N(C2CCCCC2)C1)N1CCN(c2ccccc2)CC1` (stereo not given), the inhibition was 27.8% (inactive).

Regarding `CC(C)c1ccc(NC(=S)NC2CC3C=CC2C3)cc1` (stereo not given), the inhibition is 81.8% (active).

Consider `Cc1ccccc1NC(=O)Cn1cc(C(=O)C2CC2)c2ccccc21`, for which the inhibition was 14.9% (inactive).

Take `COc1cc(NC(=O)CN(C)S(=O)(=O)c2ccc3nc(C)sc3c2)cc(OC)c1`: the inhibition is 15.9% (inactive).

For the molecule `COC(=O)/C(NC(C)=O)=C(\C)c1ccc(Cl)cc1`, the inhibition was -4.26% (inactive).

On to `Cc1cc(C)c(S(=O)(=O)c2cc(F)ccc2C)c(=O)[nH]1`, for which the inhibition is -5.17% (inactive).

Turning to `CC1CN(C(=O)CCC(=O)NC2CCN(Cc3ccccc3)CC2)c2ccccc2O1` (stereo not given), the inhibition was 10.3% (inactive).

As to `COc1cccc(-n2c(=S)sc3c(=O)n(-c4ccccc4C)c(SCC(=O)O)nc32)c1`, the inhibition was 20.4% (inactive).

On to `O=C(N/N=C/c1ccc([N+](=O)[O-])cc1)c1c[nH]c2ccccc12`, for which the inhibition was 35.6% (inactive).

Take `Cc1cc2nc(SCCN3CCOCC3)[nH]c2cc1C`: the inhibition is 59.3% (active).

As to `CC12CCC(C(=O)N(NC(=O)c3ccccc3O)C1=O)C2(C)C` (stereo not given), the inhibition is 10.2% (inactive).

With `O=C(N/N=C/c1ccc(OCc2ccccc2)cc1)c1ccc(O)cc1`, the inhibition was 51.1% (inactive).

`COc1ccc(/C=C/C(=O)Nc2cccnc2)cc1OC`: the inhibition was 51.8% (active).

For `Fc1ccc(COc2ccc(-c3nnco3)cc2)cc1`, the inhibition was 63.9% (active).

On to `COc1cc2ccccc2cc1C(=O)Nc1ccc(NC(=O)c2cccs2)cc1`, for which the inhibition is 15.8% (inactive).

Take `CC(=O)c1ccc(NC(=O)CSC(=S)N2CCCC2)cc1`: the inhibition was -2.78% (inactive).

With `COC(=O)C1[C@H]2SC(C)(C)C(C(=O)OC)N2C(=O)N1Cc1nc2ccccc2s1` (stereo not given in full), the inhibition is 5.52% (inactive).

In the case of `CC(=O)Oc1ccccc1C(=O)Nc1ncc([N+](=O)[O-])s1`, the inhibition was 77.1% (active).

Take `COCCNC(=O)COc1ccc(N(C)S(=O)(=O)c2ccc3ccccc3c2)cc1`: the inhibition is -8.35% (inactive).

Consider `CCC(C)c1ccc(NC(=S)NCc2ccccn2)cc1` (stereo not given), for which the inhibition was 56.9% (active).

As to `O=C(CCN1CCN(C/C=C/c2ccccc2)CC1)Nc1ccccc1Cl`, the inhibition is 2.18% (inactive).

With `CCc1cccc(NC(=S)N(CCN(C)C)C2CCN(C(C)C)CC2)c1`, the inhibition is -1.09% (inactive).

Turning to `Cc1sc2ncn(CC(=O)NCCCC(=O)N(C)Cc3ccccc3)c(=O)c2c1C`, the inhibition was -9.55% (inactive).

With `Cc1nc2ccccc2nc1N/N=C/c1ccc(O)cc1O`, the inhibition is 55.6% (active).

As for `CN(C)CCN(C(=O)C1CCCCC1)c1nc2cc3c(cc2s1)OCO3`, the inhibition is -7.68% (inactive).

As for `Cc1ccc(/C([O-])=C(/C(=S)NCc2ccco2)[n+]2ccccc2)cc1[N+](=O)[O-]`, the inhibition is -8.48% (inactive).

As for `CCOC(=O)C(C)n1cnc2c(nnn2-c2ccc(F)cc2)c1=O` (stereo not given), the inhibition was 18.3% (inactive).

On to `COc1ccc(CN2C3CCCC2CC(NC(=O)c2cccc(F)c2)C3)cc1` (stereo not given), for which the inhibition is 14.6% (inactive).

On to `Cc1cccc(C(=O)Nc2ccccc2-c2nnn(CC(=O)Nc3ccc4c(c3)OCCO4)n2)c1`, for which the inhibition was -7.74% (inactive).

As to `CC(=O)c1c(C)[nH]c(C(=O)OCC(=O)NCCC(C)C)c1C`, the inhibition was -4.2% (inactive).

As for `CCNC(=O)N1CCCC(C(=O)c2ccc(-c3ccccc3)cc2)C1` (stereo not given), the inhibition is 36.1% (active).

Consider `CCOC(=O)C1(Cc2cccc(OC)c2)CCCN(C(=O)CCSC)C1` (stereo not given), for which the inhibition was 81.2% (active).

Take `CCN(C(=O)CSc1nnc2ccccn12)C1CCS(=O)(=O)C1` (stereo not given): the inhibition is -8.56% (inactive).

In the case of `CCC(=O)N1c2ccc(S(=O)(=O)NCc3ccco3)cc2CC1C` (stereo not given), the inhibition is 12.8% (inactive).

Regarding `CCc1ccc(N(C(=O)c2csnn2)C(C(=O)NC2CCCCC2)c2ccncc2)cc1` (stereo not given), the inhibition was 32.9% (inactive).

As for `COc1ccc(C(=O)NCCNc2ccc([N+](=O)[O-])cn2)cc1`, the inhibition is -3.6% (inactive).

Regarding `COc1cc(OC)c(C(=O)NC2CC(C)(C)NC(C)(C)C2)cc1OC`, the inhibition is -5.21% (inactive).

Take `Cc1ccc2nc(N3C(=O)C(O)=C(C(=O)c4ccco4)C3c3cccc(O)c3)sc2c1` (stereo not given): the inhibition is 71.4% (active).

On to `Cc1ccc(-c2nc3ccccc3[nH]c2=O)cc1`, for which the inhibition was 21.4% (inactive).

With `Fc1cc(F)c2nc(Nc3nc4c(F)cccc4s3)sc2c1`, the inhibition is 28.3% (inactive).

Take `S=C(NCc1ccc2c(c1)OCO2)NCc1ccco1`: the inhibition was 53.2% (inactive).

In the case of `Cc1cc(=O)[nH]c(SCC(=O)N2c3ccccc3CC2C)n1` (stereo not given), the inhibition was -7.96% (inactive).

With `NNC(=O)c1nnn(-c2nonc2N)c1CN1CCCC1`, the inhibition is -1.91% (inactive).

`CCOc1ccccc1C1CC(c2cccc(NS(C)(=O)=O)c2)=NN1C(=O)c1ccccc1` (stereo not given): the inhibition was 3.98% (inactive).

Turning to `Cc1ccc(CNCc2ccc3c(c2)OCO3)c(C)c1`, the inhibition was -7.85% (inactive).

As to `O=C(Nc1ccc(Br)cn1)c1ccc([N+](=O)[O-])cc1Cl`, the inhibition is 119% (active).

For the molecule `CCc1ccc2oc(-c3ccc(N)cc3)nc2c1`, the inhibition is 47.9% (active).

Consider `CCOc1c2ccc(C(=O)NCc3ccc(OC(F)(F)F)cc3)cc2nn1C`, for which the inhibition is 29% (inactive).

With `CCCCCc1ccc(-c2ccc(C(=O)O)cc2)nc1`, the inhibition is 71.9% (active).

In the case of `Cc1ccc(S(=O)(=O)N(CC(=O)Nc2cccnc2)c2ccc(Br)cc2)cc1`, the inhibition is -36.9% (inactive).

Consider `CCNC(=O)Nc1ccc(S(=O)(=O)Nc2cnc(C)nc2C)cc1`, for which the inhibition was -5.43% (inactive).

Regarding `O=C(CSc1ccc(-c2ccc(Br)cc2)nn1)NCC1CCCO1` (stereo not given), the inhibition is 2.72% (inactive).

With `CCOc1ccc(C2/C(=C(/O)c3ccc4c(c3)CC(C)O4)C(=O)C(=O)N2CCCn2ccnc2)cc1` (stereo not given), the inhibition is 14.2% (inactive).

Take `N#Cc1cccc(CN2CCC(=O)N([C@H](CO)c3ccccc3)CC2)c1`: the inhibition was -4.45% (inactive).

With `Cc1cccc(N(Cc2ccccc2)C(=O)c2ccccc2F)c1`, the inhibition was 41.2% (inactive).

Take `CCOC(=O)C1CCN(Cc2nnc(-c3cccc(Br)c3)o2)CC1`: the inhibition is -4.47% (inactive).

On to `Cc1cccc(NC(=S)NC23CN4CN(CN(C4)C2)C3)c1`, for which the inhibition was -10.3% (inactive).

For `Cc1cc(-c2ccc(S(=O)(=O)N3CCN(c4cccc(C(F)(F)F)c4)CC3)s2)on1`, the inhibition is -3.9% (inactive).

As to `CC[C@H](C)[C@H](NC(=O)[C@H](Cc1ccc(O)cc1)NC(=O)[C@@H](NC(=O)[C@H](CCCN=C(N)N)NC(=O)[C@@H](N)CC(=O)O)C(C)C)C(=O)N[C@@H](Cc1cnc[nH]1)C(=O)N1CCC[C@H]1C(=O)N[C@@H](Cc1ccccc1)C(=O)O`, the inhibition is 15% (inactive).

As to `CCOc1ccc2nc(C(=O)N3CCCC(C)C3)sc2c1` (stereo not given), the inhibition is 129% (active).

As for `O=C(CCS(=O)(=O)c1ccc2c(c1)NC(=O)CS2)NCc1ccccc1Cl`, the inhibition was 5.67% (inactive).

In the case of `COc1cccc(CNC(=O)Cn2c(=O)oc3cc(S(=O)(=O)N4CCCCC4)ccc32)c1`, the inhibition is -6.29% (inactive).

With `COc1ccc(C)cc1NC(=O)Nc1ccccc1SC`, the inhibition was -0.581% (inactive).

Regarding `CCc1nn(CCCC(=O)NCc2ccc(C)cc2)c(=O)c2cc3occc3n12`, the inhibition is 18.7% (inactive).

In the case of `O=S(=O)(Cc1nnnn1-c1ccccc1)c1ccccc1`, the inhibition is -12.2% (inactive).

As to `O=C(CSCc1c(F)cccc1Cl)NCC1CCCO1` (stereo not given), the inhibition was -5.03% (inactive).

In the case of `O=C(N/N=C\c1cccc(Br)c1)c1ccccc1-n1cccc1`, the inhibition was 14.5% (inactive).

For `Cc1ncc(CC(=O)n2cc(C(=O)c3cc(Cl)ccc3O)cn2)s1`, the inhibition is 8.82% (inactive).

In the case of `O=C(CCN1C(=O)c2ccncc2C1=O)Nc1ccc2c(c1)OCCO2`, the inhibition was 13.6% (inactive).

On to `CN(C)CCCNC(=S)N1CCN(c2nc(-c3ccccc3)cs2)CC1`, for which the inhibition is 23.7% (inactive).

On to `CCCC(C)NC(=O)C1CCN(C(=O)C2CC(=O)N(c3ccc(C)cc3)C2)CC1` (stereo not given), for which the inhibition was 9.21% (inactive).

In the case of `Cc1ccc(S(=O)(=O)N(Cc2cc3ccccc3[nH]c2=O)CC2CCCO2)cc1` (stereo not given), the inhibition was -2.48% (inactive).

In the case of `CCOc1ccc(C(C(=O)NCCOC)N(CCOC)C(=O)CCC(=O)Nc2ccccn2)cc1` (stereo not given), the inhibition was -13.1% (inactive).

As for `Cc1nn(-c2ccc([N+](=O)[O-])cc2)c(N)c1-c1ccccc1`, the inhibition is 86.7% (active).

In the case of `CC1=C(C(=O)OCC2CCCCC2)C(c2ccc(F)cc2)NC(=O)N1` (stereo not given), the inhibition was -7.87% (inactive).

On to `COc1ccccc1-c1nnc(NC(=O)c2cccc(N3C(=O)CCC3=O)c2)o1`, for which the inhibition was -10.7% (inactive).

With `CCOc1ccccc1NC(=O)Cn1nnc(C(=O)NCc2cccs2)c1N`, the inhibition was -4% (inactive).

With `O=C(Nc1ccc(Cl)cc1)Nc1ccc(Oc2cccnc2)nc1`, the inhibition is 51.4% (active).

In the case of `Cc1cccc(NS(=O)(=O)c2ccc(-c3cnc(C4CC4)o3)cc2)c1`, the inhibition was 14.4% (inactive).

In the case of `O=C(Nn1c(-c2ccccc2)nc2ccccc2c1=O)c1ccc([N+](=O)[O-])cc1`, the inhibition is -8.82% (inactive).

In the case of `O=C1CCN(CCCc2ccccc2)CCN1CCO`, the inhibition is -7.2% (inactive).

`CCC(C)[C@H](NC(=O)N1CCn2c1nc1ccccc12)C(=O)NCc1ccc(OC)cc1` (stereo not given in full): the inhibition was 13.9% (inactive).

On to `CCc1nc(Nc2ccc(NC(C)=O)cc2)c2oc3ccccc3c2n1`, for which the inhibition is -2.91% (inactive).

On to `CCOc1ccccc1/C=N/Nc1nc2ccccc2o1`, for which the inhibition is 49% (active).

Regarding `COc1ccc(CCNC(=O)CCC(=O)NC2CCCCC2)cc1OC`, the inhibition was 10.5% (inactive).

As for `O=C(Nc1ccc(S(=O)(=O)NCC2CCCO2)cc1)c1ccc(F)cc1` (stereo not given), the inhibition is -1.55% (inactive).

On to `CN(C(=O)CCN1C(=O)/C(=C/c2ccccc2F)SC1=S)C1CCS(=O)(=O)C1` (stereo not given), for which the inhibition is -3.82% (inactive).

With `O=C(NCc1ccc(Cl)cc1)C1CCN(S(=O)(=O)c2cccs2)CC1`, the inhibition is 4.43% (inactive).

With `COCc1c(C(=O)N/N=C/C2CC=CCC2)nnn1-c1nonc1N` (stereo not given), the inhibition is -2.4% (inactive).

For the molecule `O=c1c(-c2ccccc2Cl)c[nH]n1-c1ccccc1`, the inhibition is 9.18% (inactive).

Regarding `COc1ccc(CCn2c(=N)c(C(=O)NCC3CCCO3)cc3c(=O)n4cccc(C)c4nc32)cc1OC` (stereo not given), the inhibition was 2.54% (inactive).

Consider `O=C(Cc1cccc2ccccc12)Nc1ccc2oc(-c3ccccc3)nc2c1`, for which the inhibition was 74.8% (active).

With `Cc1ccccc1Nc1nc(-c2cccnc2)cs1`, the inhibition was 76.4% (active).
